Assay outcomes deposited in PubChem by National Center for Advancing Translational Sciences (NCATS).
Pin1 inh: inhibitors of human Pin1; AID 504891; 390,000 tested, 0.009% active; Q13526; Pin1 FP peptide displacement, HiFluor488, 10 min; Potency, µM (doses to about 115 µM), inactives show top-dose activity, negative = inhibition, usual class: inhibitors; active = well fitted inhibition curve with a large enough effect in the polarisation, with a control signal flat, not every such curve was filed as active; inconclusive = small, poorly fitted or top-dose-only effect, or effect the other way, or a change in a side signal; inactive = no such curve, though single readings can be large or run the other way; the % refers to the polarisation; note: potency is the fitted concentration of half-maximal effect; % is set by controls: 0 for no effect and ±100 for the full control effect
Target sequence (Q13526 whole entry, looked up): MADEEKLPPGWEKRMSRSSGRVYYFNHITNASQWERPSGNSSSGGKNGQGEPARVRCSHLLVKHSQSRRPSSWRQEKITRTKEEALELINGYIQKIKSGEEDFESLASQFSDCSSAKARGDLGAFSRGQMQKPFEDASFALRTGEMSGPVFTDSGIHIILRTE
PI4K2A block: blocks human PI4K2A kinase activity. Q9BTU6. purified PI4K2A, ADP-Glo luminescence, 1 h; active compounds read low. activity change, negative = inhibition, % at 76.9 µM. 420,000 tested, 0.13% active; in the data active = activity change below about -50%; inconclusive = mostly about -30% to -49%;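 note: -100% = wells without enzyme as full effect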
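In this quantitative HTS, ADP production by PI4K2A was quantified luminescently after 1 h at ambient temperature; 100 microM adenosine served as plate-quality control.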
Tb PGK inh: blocks T. brucei phosphoglycerate kinase | P07378 | PGK/GAPDH coupled, Kinase-Glo luminescence, 60 min | Potency, µM (highest dose often 57.5 µM), for the others: at the top dose activity change, negative = inhibition, hits mostly inhibitors | 380,000 tested, 0.043% active | AID 602233; note: potency is the fitted concentration of half-maximal effect; % is set by controls: 0 for no effect and ±100 for the full control effect; nearly all actives have a fitted effect of over 60% in size
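Luminescent ATP detection (Kinase-Glo Plus) follows a 60-minute room-temperature incubation, with wells lacking PGK as controls. Buffer: 100 mM TEA (pH 7.6), 5 mM MgCl2, 0.01% Tween-20. Coupling enzyme GAPDH (100 nM final) supplies unstable 1,3-BPG in-well.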
PI5P4Ka inh: PI5P4K alpha (human) kinase inhibition. max response, %. PI5P4Kalpha enzyme, ADP-Glo luminescence, 60 min; active compounds read low. P48426. 330,000 tested, 1.2% active; active = max response of -50% or lower; inconclusive = between -30% and -50%; inactive = -30% or higher; note: value at the top dose of about 77 µM; % is set by controls: 0 for no effect and ±100 for the full control effect
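ADP-Glo luminescence end-point after a 60 min room-temperature kinase reaction. PI5P4Kalpha and substrate in HEPES pH 7.4 buffer with EGTA, 0.1% CHAPS and 5% DMSO; ATP at 5 microM final.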
Tb PFK inh-1: blocks T. brucei phosphofructokinase; O15648; T. brucei PFK, ADP-Glo luminescence; Potency, µM (top dose mostly 57.5 µM), inactives show at the highest dose activity, negative = inhibition, most hits filed as inhibitors; 330,000 tested, 0.17% active;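 note: potency is the fitted concentration of half-maximal effect; 0% = uninhibited 1x PFK enzyme wells and -100% = no-enzyme wells; nearly all actives have a fitted effect of over 60% in size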
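In TEA buffer at pH 8.0 with 5 mM MgCl2, enzyme (1.25 nM) converted F6P (0.5 mM) and ATP (0.1 mM) for 45 min at room temperature. ADP product was read by luciferase luminescence.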
TbPFK ATP: inhibits T. brucei PFK measured by ATP depletion. 1,100 tested, 47% active. Potency, µM (top dose mostly 57.5 µM), inactives show at the top dose inhibition. Tb PFK enzyme, ATP depletion, Kinase-Glo Plus luminescence. shares compounds with Tb PFK inh-1; calls by dose curve; note: potency is the fitted concentration of half-maximal effect; nearly all actives have a fitted effect of over 60% in size
Tb PFK inh-2: T. brucei PFK enzyme inhibition, hit validation; shares compounds with Tb PFK inh-1; Potency, µM (doses to about 57.5 µM), without a hit: at the top dose activity change, negative = inhibition, actives largely listed as inhibitors; 1,100 tested, 41% active; AID 504637; purified T. brucei PFK, ADP-Glo luminescence, 45 min;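 note: potency is the fitted concentration of half-maximal effect; plate controls were full PFK enzyme control for no effect and no enzyme control for full effect; nearly all actives have a fitted effect of over 60% in size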
Active calls of the source: *; i = inactive; ? = inconclusive; . = no result shown. This is one part of a sample in which hits are shown more often than they occur. Unless noted, calls come from the whole dose curve; as a rule, active = well fitted curve in the direction sought with a large enough effect; inconclusive = small, poorly fitted or top-dose-only effect, or another doubt; inactive = no such curve, though single readings can be large; an effect the other way counts as inactive or inconclusive.

SMILES | Pin1 inh | PI4K2A block | Tb PGK inh | PI5P4Ka inh | Tb PFK inh-1 | others
CC1(C)C(=O)Nc2ccccc2N1C(=O)COC(=O)Cc1ccc(Cl)c(Cl)c1 | 1% | -5 | -4% | -26 | 24µM* | TbPFK ATP=?;Tb PFK inh-2=?
Brc1cccc(OCCn2ccnc2)c1 | -9% | 5 | -1% | -2 | 21µM* | TbPFK ATP=12µM*;Tb PFK inh-2=13µM*
O=S(=O)(c1ccc(Cl)cc1)N1CC1c1ccccc1 (configuration not stated) | 7% | -2 | i | -1 | -1%
COc1cc(C(=O)Nc2ccc(Br)cc2C(=O)c2ccccc2Cl)cc(OC)c1OC | -7% | -5 | -7% | 24 | -2%
C=CCN1CC[C@]23CCCC[C@H]2[C@H]1Cc1ccc(O)cc13 | . | 1 | . | . | .
O=C1NC(=O)C(=Cc2ccc(N3CCOCC3)o2)C(=O)N1 | ? | -2 | 0% | 0 | 2%
CSc1ccc(C(=S)N2CCN(C)CC2)cc1 | -6% | -3 | 0% | . | ? | TbPFK ATP=21µM*;Tb PFK inh-2=?
Cc1ccc(S(=O)(=O)N2[C@@H](c3ccccc3F)C(C(=O)O)=CC[C@H]2c2ccc(Cl)c(Cl)c2)cc1 | ? | 2 | -4% | -2 | 27µM* | TbPFK ATP=7%;Tb PFK inh-2=1%
COc1ccc(-c2cc(C(=O)N3CCC4(CC3)OCCO4)c3ccccc3n2)cc1 | 4% | 1 | 5% | 10 | -1%
CCn1c2ccccc2c2cc(NC(=O)CSc3nnc(C4CC4)n3Cc3ccco3)ccc21 | 8% | -7 | 6% | -27 | ? | TbPFK ATP=?;Tb PFK inh-2=-28%
O=C(COc1ccc([N+](=O)[O-])cc1)Nc1ccc(S(=O)(=O)N2CCOCC2)cc1 | -10% | 0 | 0% | 4 | ? | TbPFK ATP=21µM*;Tb PFK inh-2=27µM*
O=C(N/N=C/c1c(O)n(Cc2ccccc2)c(=O)[nH]c1=O)c1ccccc1O | 1% | 3 | -1% | -70* | -6%
C[C@@H]1O[C@@H](O[C@@H]2C=C3CCC4C(CC[C@]5(C)[C@@H](c6ccc(=O)oc6)CC[C@]45O)[C@@]3(C)CC2)[C@H](O)[C@H](O)[C@H]1O (some centres not stated) | -5% | 3 | i | -4 | 3%
COc1cc(N[C@@H](C)CCCN)c2ncccc2c1 | . | . | . | . | . | TbPFK ATP=4%;Tb PFK inh-2=-5%
O=C1NC(=O)C(=Cc2ccccc2OCCOc2ccc([N+](=O)[O-])cc2)C(=O)N1 | 1% | -26 | -9% | ? | -8%
Cc1c(Br)c(O)c(Br)c2sc(=O)oc12 | -16% | -24 | 3% | -69* | ? | TbPFK ATP=14%;Tb PFK inh-2=-28%
O=C(Nc1ccc2c(c1)OCO2)c1cccc2c1C(=O)N(Cc1cccnc1)C2 | ? | -6 | -3% | -15 | ? | TbPFK ATP=?;Tb PFK inh-2=?
Fc1cccc(NCc2ccoc2)c1 | -1% | 0 | 3% | . | ? | TbPFK ATP=12µM*;Tb PFK inh-2=19µM*
O=C1C=CC(=O)N1CCNc1ncc(C(F)(F)F)cc1Cl | 20% | 20 | i | -18 | 21µM* | TbPFK ATP=5.4µM*;Tb PFK inh-2=13µM*
C[C@H]1CC[C@@H]2N(C1)C[C@H]1[C@@H]3C[C@H]4[C@@H](CC(=O)[C@H]5C[C@@H](O)CC[C@@]54C)[C@@H]3CC[C@H]1[C@]2(C)O | -1% | -3 | i | -5 | 4%
Oc1ccccc1/C=N/NP(=S)(c1ccccc1)c1ccccc1 | 11% | 2 | 0% | 12 | -1%
CCN(CC)c1ccc(/C=C2\C(=O)NC(=O)N(CC3CCCO3)C2=O)cc1 (configuration not stated) | 28% | -20 | -8% | -18 | -12%
COc1cc2c(cc1OC)-c1c(OC)c(OC)cc3c1C(C2)N(C)CC3 (configuration not stated) | 4% | -9 | 11% | 4 | -3%
